# An excerpt weighted towards active compounds, which were near 19% of everything screened.
# ELG1 DNA repair: blocks ELG1-dependent DNA repair in HEK293T cells | Potency, µM (series often up to 46.1 µM), inactives show top-dose activity change, negative = inhibition, usual class: inhibitors | AID 504467 | 330,000 compounds, 2.3% hits | HEK293T ELG1-luciferase reporter, luminescence, 16 h; DNA damage induced by 5-fluorouridine; further: potency means the concentration at half of the fitted maximal effect; nearly all actives have a fitted effect of over 55% in size
#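 HEK293T cells expressing luciferase-tagged ELG1 (2,000/well) received 5-Fluorouridine plus compound or DMSO for 16 hr at 37 °C. Luciferase was read by ONE-Glo luminescence after 30 min at room temperature.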
# DT40 TDP1 CPT: growth inhibition of DT40 Tdp1-/-;hTDP1 cells with camptothecin (screen for TDP1 inhibitors) | chicken DT40 Tdp1-/-;hTDP1 cells + 20 nM CPT, ATP luminescence, 48 h | Potency, µM (series often up to 46.2 µM), without a hit: at the top dose activity change, negative = growth inhibition, hits mostly inhibitors | 420,000 compounds, 12% hits; further: potency means the concentration at half of the fitted maximal effect; nearly all actives have a fitted effect of over 55% in size
#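 Chicken DT40 Tdp1-/- cells stably complemented with human TDP1 were seeded at 400 cells/well in medium containing 20 nM camptothecin, exposed to pin-transferred compounds, and grown at 37 °C for at least 48 hr. Viability was read as ATP luminescence.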
# IL1B secr inh: blocks inflammasome-driven IL-1 beta release. THP-1 LPS/ATP IL-1B secretion, AlphaLISA, 16 h; stronger effect = lower value. 360,000 compounds, 4.7% hits. AID 743279. activity change, % at 57.5 µM; in the data active means activity change below about -50%; inconclusive means mostly about -30% to -49%
#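 Secreted IL-1B measured by AlphaLISA bead assay after 16 h compound exposure of THP-1 cells; compounds (final up to 57.5 uM) added 1 h before LPS (250 ng/mL) and ATP (1.25 mM) stimulation; lower signal means less secretion.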
# Giardia killer: Giardia lamblia killing; 340,000 compounds, 0.15% hits; activity change, % at 7.66 µM, hits read low; Giardia lamblia trophozoite viability; in the data active means activity change below about -80%; inconclusive means between about -30% and that limit;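 further: parasites exposed to compound for two days anaerobically before the ATP read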
#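 Each well holds 100 Giardia trophozoites and compound. After two days (48 hrs) at 37 deg C in anaerobic conditions, ATP is quantified by luminescence.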
# TDP1 inh: TDP1 (human) enzyme inhibition | recombinant TDP1, AlphaScreen DNA substrate cleavage | Q9NUW8 | Potency, µM (highest dose often 130 µM), for inactives: at the top dose activity change, negative = inhibition, hits mostly inhibitors | AID 485290 | 350,000 compounds, 0.28% hits; further: potency means the concentration at half of the fitted maximal effect; nearly all actives have a fitted effect of over 40% in size
# Target sequence (Q9NUW8 whole entry, looked up): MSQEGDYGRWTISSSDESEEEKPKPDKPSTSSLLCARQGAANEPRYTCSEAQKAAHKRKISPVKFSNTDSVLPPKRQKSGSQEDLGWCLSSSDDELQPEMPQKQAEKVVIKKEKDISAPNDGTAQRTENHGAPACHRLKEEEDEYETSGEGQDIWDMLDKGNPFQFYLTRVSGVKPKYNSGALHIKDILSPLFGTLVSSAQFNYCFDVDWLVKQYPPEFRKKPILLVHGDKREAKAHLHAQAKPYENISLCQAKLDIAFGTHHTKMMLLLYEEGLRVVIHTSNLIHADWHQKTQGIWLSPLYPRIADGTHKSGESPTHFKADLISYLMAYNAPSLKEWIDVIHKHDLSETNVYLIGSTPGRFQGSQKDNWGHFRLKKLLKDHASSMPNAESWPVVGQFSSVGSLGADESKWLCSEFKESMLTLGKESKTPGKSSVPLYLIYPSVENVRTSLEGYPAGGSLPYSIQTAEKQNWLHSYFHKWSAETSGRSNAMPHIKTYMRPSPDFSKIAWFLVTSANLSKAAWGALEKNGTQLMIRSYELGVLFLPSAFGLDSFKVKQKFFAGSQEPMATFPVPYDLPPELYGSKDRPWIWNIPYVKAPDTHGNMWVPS
#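 Signal: AlphaScreen proximity between streptavidin donor and anti-FITC acceptor beads on intact substrate. Reaction: Tdp1 1 nM, substrate 15 nM final, 5 min RT after 15 min compound preincubation.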
# DT40 TDP1 no CPT: qHTS for Inhibitors of human tyrosyl-DNA phosphodiesterase 1 (TDP1): qHTS in cells in absence of CPT. Potency, µM (titrated, usually from 46.2 µM), for inactives: at the top dose activity change, negative = growth inhibition, most hits filed as inhibitors. AID 686978, 2013. 420,000 compounds, 15% hits. DT40 Tdp1-/- hTDP1 cells, no CPT, ATP luminescence, 48 h; further: potency means the concentration at half of the fitted maximal effect; nearly all actives have a fitted effect of over 55% in size
#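 Luminescent ATP content (CellTiter-Glo) served as the growth readout. Knockout chicken DT40 cells expressing human TDP1 were exposed to compounds without camptothecin for a minimum 48 hr at 37 °C.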
# Active calls of the source: *; i = inactive; u = inconclusive; x = no result shown; ! = a repeat was not active; [ ] = another dose, or the depositor's remark. Unless noted, the call rests on the fitted dose curve; in most records, active means well fitted curve in the direction sought with a large enough effect; inconclusive means small, poorly fitted or top-dose-only effect, or another doubt; inactive means no such curve, though single readings can be large; an effect the other way counts as inactive or inconclusive. On the % scale 0 is the no-effect control and ±100 the full control effect.
SMILES,ELG1 DNA repair,DT40 TDP1 CPT,IL1B secr inh,Giardia killer,TDP1 inh,DT40 TDP1 no CPT
CCOc1ccc2c(c1)c(=O)c(C(=O)c1ccccc1)cn2Cc1ccccc1F,x,u,x,x,3%,21µM*
COc1ccc(-c2ccnc3c(C(=O)O)cnn23)cc1,10%,-2%,-11,4,-6%,4%
O=C(CCNS(=O)(=O)c1cccc2nonc12)N1CCN(c2cccc(Cl)c2)CC1,u,u,-12,-1,-2%,12µM*
CCC(Cn1nnc2ccccc2c1=O)NC(=O)Nc1cc(OC)cc(OC)c1 (centres undefined),x,u,x,x,0%,-3%
COc1ccc(Cl)cc1NC(=O)CCNS(=O)(=O)c1cccc2nonc12,-4%,14%,-1,3,0%[0.0935 µM],-6%
COc1ccccc1-c1cnc(C(O)c2ccc(C)cc2C)[nH]1 (centres undefined),x,-28%,-9,x,x,u
S=C(NCCc1ccccc1)N1CCC2CC1c1c(Cl)cccc12 (centres undefined),x,u,-7,x,x,16µM*
COc1ccccc1C(=O)N1CCN(Cc2ccc3c(c2)OCO3)CC1,u,-7%,-57*,-7,8%,-14%
C[C@]12CCC(=O)C=C1CC[C@@H]1[C@@H]2[C@@H](O)C[C@@]2(C)[C@H]1CC[C@]2(O)C(=O)COC(=O)CCC(=O)O,23%,u,u,u,11%,8.4µM*!
O=c1c(O)c(-c2ccc3c(c2)OCO3)oc2ccccc12,u,18µM*,-1,-19,-1%,u
CC(=O)C[C@H]1c2cc(F)ccc2S(=O)(=O)N1c1ccc(N(C)C)cc1,x,15µM*,3,-7,x,13µM*
O=C(COC(=O)/C=C/c1cccc(Br)c1)NCc1ccco1,0%,3%,12,-1,1%,2%
CC(C)CN1C=C2C(=O)C(C)(OC(=O)CCc3ccccc3)C(=O)C=C2C=C1c1ccc(C#N)cc1 (centres undefined),-7%,21µM*,-2,7,-8%[21 µM],18µM*
Cc1nc([N+](=O)[O-])c(Br)n1Cc1ccccc1,u,5.2µM*,-10,-5,x,6.5µM*
CCc1ccc(N=c2c([N+](=O)[O-])nn(-c3ccccc3)n2O)cc1,-1%,u,-2,u,11%,u
Cc1nc(NCC2CCCO2)c2nnn(Cc3c(F)cccc3Cl)c2n1 (centres undefined),-18%,-23%,7,-13,5%,u
O=C(N/N=C1/CC(c2ccccc2)Oc2ccccc21)C1CC1 (centres undefined),7%,u,-3,-2,6%,u
COC(=O)[C@]1(Cc2ccccc2)N[C@H](CN(C)C(=O)C2CCCCC2)[C@@H]2C(=O)N(Cc3ccccc3)C(=O)[C@@H]21,u,21µM*,-6,7,1%,16µM*
O=C1NC[C@H](CCCCN2CCN(CCC3CCCCC3)C(=O)C2=O)N(CCc2ccc(O)cc2)C1=O,x,-20%,0,x,x,-4%
COC(=O)c1nn(-c2ccccc2)c(Cl)c1/C=N/OCc1ccc(Cl)cc1Cl,-7%,16µM*,-1,19,2%,29µM*
Cc1c(C(=O)Nc2ccc(Cc3ccncc3)cc2)cccc1[N+](=O)[O-],-11%,u,-50*,-14,5%,u
COc1ccc(-c2noc(CSc3nnc(-c4ccncc4)n3-c3ccc(C)cc3)n2)cc1,x,u,x,x,10%,u
O=C(O)CN1C(=O)C=CC1=O,x,-5%,0,x,x,-16%
COC(=O)[C@]1(C)N[C@H](c2ccc(-c3cccc(Cl)c3)cc2)[C@@H]2C(=O)N(C)C(=O)[C@@H]21,-2%,u,-24,7,-10%,u
CCC(=O)N(Cc1c(C)nn(-c2ccccc2)c1Cl)c1ccc(Cl)cc1,u,u,-24,-20,3%,u
SMILES,ELG1 DNA repair,DT40 TDP1 CPT,IL1B secr inh,Giardia killer,TDP1 inh,DT40 TDP1 no CPT
NC(N)=NCCC[C@H](NC(=O)CC1(CC(=O)N2CCN(C3c4ccccc4NC(=O)c4ccccc43)CC2)CCCC1)C(=O)NCCn1c(=O)n(-c2ccccc2)n(-c2ccccc2)c1=O (some centres undefined),x,x,x,x,10%,x
Cc1ccc(NC(=O)c2ccc3ccccc3n2)cc1S(=O)(=O)N(C)C,u,u,16,0,3%,12µM*
Cc1ccc(Oc2ccc(C(F)(F)F)cc2[N+](=O)[O-])c([N+](=O)[O-])n1,u,-22%,u,-16,x,-20%
CCN(CC)CCNC(=O)c1ccc(CSc2nc3ccncc3n2Cc2cccc(F)c2)cc1,x,u,x,x,5%,u
CSc1ncccc1C(=O)Nc1ccc(OC(F)(F)F)cc1,3%,u,-22,19,2%,15µM*
Cc1ccc(C)c(N2CCN(C(=O)c3csc(C)c3C)CC2)c1,-14%,u,-10,26,4%,u
CC(=O)OC[C@@H]1O[C@H](C/C=N\O[C@@H](C)c2cn([C@H]3COC[C@H]3O)nn2)C=C[C@@H]1OC(C)=O,x,x,x,x,3%[21 µM],x
CC1(Oc2ccc(CC#N)cc2)CCN(Cc2ccccc2OC(F)F)C1 (centres undefined),x,-29%,18,x,x,-27%
CCC(C)NCC(=O)Nc1ccc(-c2nc3cc(NC(=O)CNC(C)CC)ccc3o2)cc1 (centres undefined),-5%,6.5µM*,-3,13,-2%,7.3µM*
Cn1c(CNC(=O)c2ccccc2F)nnc1SCC(=O)c1ccccc1,15%,10%,-5,3,2%,-3%
N#CC1=C(N)SC(N)=C(C#N)C1c1cccc(O)c1,13%,23µM*,10,8,-5%,u
COc1ccc(Cl)cc1/C=C/c1ccc2cccc(O)c2n1,u,21µM*,93,4,x,u
S=C(Nc1cccc(Cl)c1)NC1CCCCC1,0%,-9%,-15,-2,-2%,-29%
Cc1oc(-c2ccccc2NC(=O)c2ccccc2)nc1CNC(=O)c1cccc(-n2cccn2)c1,x,-16%[9.04 µM],x,x,x,-8%
Cc1ccc(Cl)cc1NC(=O)C[n+]1ccc(Cc2ccc([N+](=O)[O-])cc2)cc1,u,5.8µM*,-82*,-4,5%,5.2µM*
Cc1cc(Cl)ccc1OCC(=O)N/N=C1\CC2C=CCC12 (centres undefined),3%,-4%,-8,-26,-3%,-1%
CC(=O)N1CCN(c2ccc(NC(=O)C(c3ccccc3)c3ccccc3)cc2)CC1,-18%,-26%,-58*,-16,x,-22%
CCOC(=O)c1ccc(N2C(=O)c3[nH]nc(-c4ccc(OCC)cc4)c3C2c2cccs2)cc1 (centres undefined),x,7.3µM*,x,x,2%,3.7µM*
Cc1nn(C)c(C)c1NC(=O)c1cc2nc(-c3ccco3)cc(C(F)(F)F)n2n1,-7%,-2%,-16,5,9%,-20%

# Compound activity from PubChem BioAssay.
